# “And” between values parts separate entries of the source, which are not always exact repeats. Equal entries are not always repeated. Inconclusive results are not listed. More than one record can exist for a structure, and the calls need not agree. The source made the active and inactive calls. How the source made its calls, unless noted: active means hit-call score of the fitted dose curve at least 0.9, where 1 is the maximum; inactive means score below 0.9.
# Legend:
# [1] = CCTE_Deisenroth_AIME_384WELL_CTox_Active: Cytotoxicity Assessment (CTOX) in CCTE's 384-well Estrogen Receptor Transactivation Assay with AIME metabolic competence (metabolism positive), Deisenroth Lab (AID 2284037; active means hit-call score of the fitted dose curve at least 0.9, where 1 is the maximum;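 further: chemicals first conditioned 2 h by alginate-bound induced rat liver S9 before cells; activity means signal loss indicating cell death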)
# How it was run: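 Cytotoxicity in VM7Luc4E2 breast cells, 24 hour, measured as protease-substrate fluorescence loss, after 2-hour metabolic conditioning with induced rat hepatic S9 in alginate microspheres. Concentrations 0.002 - 200 uM, 10 points, bidirectional fitting.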
# [2] = molecular target: Estrogen receptor (Homo sapiens) (UniProt P03372); test: CCTE_Deisenroth_AIME_384WELL_LUC_Inactive: CCTE's 384-well Estrogen Receptor Transactivation Assay without AIME metabolic competence (ERTA luciferase; metabolism negative), Deisenroth Lab (AID 2284038; active means hit-call score of the fitted dose curve at least 0.9, where 1 is the maximum;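 further: VM7Luc4E2 breast cells given medium preincubated 2 h with S9-free microspheres; hits raise estrogen receptor luciferase signal so potencies reflect agonists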)
# How it was run: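 Metabolism-negative mode: AIME lids stamped in alginate-water, no hepatic S9. 2 h chemical incubation → medium onto VM7Luc4E2 ERTA, 24 h. Readout luciferase luminescence; gain-of-signal fit vs 17beta-estradiol. Conc. 0.002 - 200 uM.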
# [3] = molecular target: Estrogen receptor (Homo sapiens) (UniProt P03372); test: CCTE_Deisenroth_AIME_384WELL_LUC_Shift: CCTE's 384-well Estrogen Receptor Transactivation Assay with AIME metabolic competence data shift (ERTA luciferase; difference in metabolism positive and negative), Deisenroth Lab (AID 2284041);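 further: shift is response with S9 minus without S9 so positive means metabolism raised ER signal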
# How it was run: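 Test chemicals (0.002–200 uM, 10-point) were pre-incubated 2 h with alginate microspheres containing phenobarbital/beta-naphthoflavone-induced male Sprague Dawley rat liver S9 or water, then medium was transferred to VM7Luc4E2 cells for 24 h luciferase readout; shift = S9-positive minus S9-negative normalized response.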
# [4] = CCTE_Shafer_MEA_dev_firing_rate_mean: CCTE's Neural Network Formation Assay for Mean Firing Rate, Shafer Lab (AID 2284031)
# How it was run: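 Read-out: spike count/recording length, averaged over active electrodes, then AUC across days 5, 7, 9, 12. Rat cortical cultures on MEA; continuous 12-day exposure, media and treatment renewed DIV 5, 9; DMSO baseline.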
# [5] = CCTE_Shafer_MEA_dev_active_electrodes_number: CCTE's Neural Network Formation Assay for Number of Active Electrodes, Shafer Lab (AID 2284040; active means hit-call score of the fitted dose curve at least 0.9, where 1 is the maximum;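 on AC50: potency for loss of active electrodes versus DMSO so lower counts are hits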)
# How it was run: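 Developing rat cortical networks on MEAs, exposed DIV 0–12. Value is the AUC of active-electrode counts (≥5 spikes/min) from days 5, 7, 9, 12, relative to DMSO.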
# [6] = CCTE_Shafer_MEA_dev_burst_rate: CCTE's Neural Network Formation Assay for Burst Rate, Shafer Lab (AID 2284042)
# How it was run: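 Primary rat cortical neurons on PEI-coated 48-well MEA plates (laminin added with cells at plating) (16 electrodes/well), exposed from plating to day 12, dosing renewed at DIV 5 and 9. Burst rate averaged over active electrodes, recorded DIV 5, 7, 9, 12, summarized as AUC; loss versus DMSO.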
# [7] = CCTE_Shafer_MEA_dev_bursting_electrodes_number: CCTE's Neural Network Formation Assay for Number of Bursting Electrodes, Shafer Lab (AID 2284043; active means hit-call score of the fitted dose curve at least 0.9, where 1 is the maximum;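 on AC50: potency is for loss of bursting electrodes relative to DMSO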)
# How it was run: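 Number of electrodes reaching ≥1 burst every 2 min was recorded at DIV 5, 7, 9 and 12 and collapsed as trapezoidal area under the curve. Cultures were rat cortical neurons on MEA plates, dosed continuously from plating with medium and treatment refreshed on DIV 5 and 9.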
# [8] = CCTE_Shafer_MEA_dev_per_burst_interspike_interval: CCTE's Neural Network Formation Assay for Burst Interspike Interval, Shafer Lab (AID 2284044);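 on AC50: potency for a decrease of within-burst interspike interval below DMSO level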
# How it was run: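 Readout is the average time between spikes inside single-electrode bursts, taken as a well mean across bursting electrodes. Cortical neurons from rat developed networks on MEA plates under continuous 12-day exposure; recordings on days 5, 7, 9 and 12 were integrated by trapezoidal AUC.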
# [9] = CCTE_Shafer_MEA_dev_burst_duration_mean: CCTE's Neural Network Formation Assay for Mean Burst Duration, Shafer Lab (AID 2284045)
# How it was run: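 Mean single-electrode burst duration (first to last spike), averaged over bursting electrodes per well, then integrated as area-under-curve across recordings at days 5, 7, 9 and 12. Rat cortical cultures on MEAs, compound present from plating, refreshed at feeds.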
# [10] = CCTE_Shafer_MEA_dev_interburst_interval_mean: CCTE's Neural Network Formation Assay for Mean Interburst Interval, Shafer Lab (AID 2284046);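 further: well-mean interburst interval of bursting electrodes as AUC over four recording days; curve fitted for decrease in interburst interval relative to DMSO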
# How it was run: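 Recordings on days 5, 7, 9 and 12 give well-mean interburst interval across actively bursting electrodes, summarized as area under the curve. Cultures: rat cortical neurons, continuous exposure from day 0, compound renewed at feeds; decrease analyzed versus DMSO.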
# [11] = CCTE_Shafer_MEA_dev_inter_network_spike_interval_mean: CCTE's Neural Network Formation Assay for Mean Inter-network Spike Interval, Shafer Lab (AID 2284047)
# How it was run: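 Primary rat cortical neurons on 16-electrode MEA wells, exposed from plating day 0 through DIV 12, compound renewed at DIV 5 and 9 media changes. Mean interval between network-spike peaks recorded DIV 5, 7, 9, 12; collapsed as trapezoidal AUC, fitted downward versus DMSO.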
# [12] = CCTE_Shafer_MEA_dev_network_spike_peak: CCTE's Neural Network Formation Assay for Mean Number of Electrodes in Network Spike, Shafer Lab (AID 2284049);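 on AC50: fitted for loss of signal meaning fewer electrodes in network spikes than DMSO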
# How it was run: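 Rat cortical primary culture, 1.5 x 10^5 cells/well, 48-well MEA (16 electrodes/well). Dosing day 0 through DIV 12, full media/compound exchange DIV 5, 9. AxIS adaptive spike detection; AUC over days 5/7/9/12; loss-of-signal vs DMSO.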
# [13] = test system: DIO2 (gene 1734); test: CCTE_GLTED_hDIO2: CCTE's human Deiodinase 2 (DIO2) Inhibition Assay, Great Lakes Toxicology and Ecology Division (GLTED) Lab (AID 2284050; active means hit-call score of the fitted dose curve at least 0.9, where 1 is the maximum)
# How it was run: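 Readout: absorbance from Sandell-Kolthoff detection of free iodide released by human DIO2 during a 3 h incubation with chemical. Cell-free format, n=3; activity fitted relative to DMSO negative control.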
# Sequence of Estrogen receptor (Homo sapiens) (P03372 whole entry, looked up): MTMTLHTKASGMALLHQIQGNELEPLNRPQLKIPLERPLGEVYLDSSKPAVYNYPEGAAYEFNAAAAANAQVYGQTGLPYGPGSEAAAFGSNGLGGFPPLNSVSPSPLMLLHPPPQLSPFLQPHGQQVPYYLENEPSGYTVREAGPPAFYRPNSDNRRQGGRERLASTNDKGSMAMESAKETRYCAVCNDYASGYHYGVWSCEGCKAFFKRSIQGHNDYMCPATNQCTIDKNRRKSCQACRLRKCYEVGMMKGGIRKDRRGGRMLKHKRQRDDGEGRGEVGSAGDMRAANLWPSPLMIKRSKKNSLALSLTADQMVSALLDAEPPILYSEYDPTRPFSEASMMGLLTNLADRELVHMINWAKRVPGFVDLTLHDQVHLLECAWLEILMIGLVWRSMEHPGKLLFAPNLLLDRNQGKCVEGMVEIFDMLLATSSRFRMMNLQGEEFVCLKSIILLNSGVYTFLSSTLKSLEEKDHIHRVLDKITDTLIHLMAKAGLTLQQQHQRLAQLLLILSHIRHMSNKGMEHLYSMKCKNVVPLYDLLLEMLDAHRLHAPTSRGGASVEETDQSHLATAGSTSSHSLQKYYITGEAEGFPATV
smiles,measurement,setting,value
CCOP(=S)(OCC)Oc1nc(Cl)n(C(C)C)n1,outcome,[1],inactive
same,outcome,[2],inactive
same,outcome,[3],inactive
CCNC(=O)NC(=O)C(C#N)=NOC,outcome,[4],inactive
same,outcome,[5],inactive
same,outcome,[6],inactive
same,outcome,[7],inactive
same,outcome,[8],inactive
same,outcome,[9],inactive
same,outcome,[10],inactive
same,outcome,[11],inactive
same,outcome,[12],inactive
Clc1cccc(C(Cl)(Cl)Cl)n1,outcome,[2],inactive
same,outcome,[3],inactive
COCc1cnc(C2=NC(C)(C(C)C)C(=O)N2)c(C(=O)O)c1 (configuration not stated),outcome,[1],inactive
same,outcome,[2],inactive
same,outcome,[3],inactive
CCCCOCN(C(=O)CCl)c1c(CC)cccc1CC,outcome,[1],inactive
same,outcome,[3],inactive
same,AC50,[13],17.6 µM (active)
CC(C)Nc1nc(Cl)nc(NC(C)C)n1,outcome,[2],inactive
same,outcome,[3],inactive
COc1cc(OC)nc(NC(=O)NS(=O)(=O)c2ncccc2OCC(F)(F)F)n1,outcome,[1],inactive
same,outcome,[2],inactive
same,outcome,[3],inactive
CS(=O)(=O)c1cc(C(F)(F)F)ccc1C(=O)c1cnoc1C1CC1,outcome,[4],inactive
same,outcome,[1],inactive
same,outcome,[2],inactive
same,outcome,[5],inactive
same,outcome,[3],inactive
same,outcome,[6],inactive
same,outcome,[7],inactive
same,outcome,[8],inactive
same,outcome,[9],inactive
same,outcome,[10],inactive
same,outcome,[11],inactive
same,outcome,[12],inactive
CCCCC(C#N)(Cn1cncn1)c1ccc(Cl)cc1 (configuration not stated),outcome,[1],inactive
same,outcome,[3],inactive
CC(C)Oc1cccc(NC(=O)c2ccccc2C(F)(F)F)c1,outcome,[1],inactive
same,outcome,[3],inactive
CCC(C)n1c(=O)[nH]c(C)c(Br)c1=O (configuration not stated),outcome,[1],inactive
same,outcome,[2],inactive
same,outcome,[3],inactive
Nc1cnn(-c2ccccc2)c(=O)c1Cl,outcome,[2],inactive
same,outcome,[3],inactive
CCSC(=O)N1CCCCCC1,outcome,[4],inactive
same,outcome,[1],inactive
same,outcome,[2],inactive
same,AC50,[5],3.42 µM (active)
same,outcome,[3],inactive
same,outcome,[6],inactive
same,AC50,[7],1.93 µM (active)
same,outcome,[8],inactive
same,outcome,[9],inactive
same,outcome,[10],inactive
same,outcome,[11],inactive
same,AC50,[12],5.75 µM (active)
same,outcome,[12],inactive
COc1ccc(-c2ccccc2)cc1NNC(=O)OC(C)C,AC50,[1],79.5 µM (active)
same,outcome,[2],inactive
same,outcome,[3],inactive
CS(=O)(=O)c1ccc(C(=O)C2C(=O)CCCC2=O)c([N+](=O)[O-])c1,outcome,[4],inactive
same,outcome,[5],inactive
same,outcome,[6],inactive
same,outcome,[7],inactive
same,outcome,[8],inactive
same,outcome,[9],inactive
same,outcome,[10],inactive
same,outcome,[11],inactive
same,outcome,[12],inactive
same,AC50,[13],24.8 µM (active)
O=C1C2CC=CCC2C(=O)N1SC(Cl)(Cl)Cl (configuration not stated),outcome,[4],inactive
same,AC50,[5],9.85 µM (active)
same,outcome,[5],inactive
same,outcome,[6],inactive
same,AC50,[7],9.85 µM (active) and 1.97 µM (active)
same,AC50,[8],16.2 µM (active)
same,outcome,[8],inactive
same,outcome,[9],inactive
same,AC50,[10],9.95 µM (active)
same,outcome,[10],inactive
same,outcome,[11],inactive
same,AC50,[12],9.85 µM (active) and 16.2 µM (active)
CC(C)(C)C(=O)C(Oc1ccc(Cl)cc1)n1cncn1 (configuration not stated),outcome,[4],inactive
same,AC50,[5],38.7 µM (active)
same,outcome,[6],inactive
same,AC50,[7],39.6 µM (active)
same,outcome,[8],inactive
same,outcome,[9],inactive
same,outcome,[10],inactive
same,outcome,[11],inactive
same,AC50,[12],38.7 µM (active)
COCC(C)N(C(=O)CCl)c1c(C)csc1C (configuration not stated),outcome,[1],inactive
same,outcome,[2],inactive
same,outcome,[3],inactive
CCOc1nc(C(Cl)(Cl)Cl)ns1,outcome,[2],inactive
same,outcome,[3],inactive
COC(=O)NS(=O)(=O)c1ccc(N)cc1,outcome,[2],inactive
same,outcome,[3],inactive
CCN(CC)c1nc(C)cc(OP(=S)(OC)OC)n1,outcome,[4],inactive
same,AC50,[5],33 µM (active)
same,outcome,[6],inactive
same,AC50,[7],30.5 µM (active)
same,outcome,[8],inactive
same,outcome,[9],inactive
same,AC50,[10],88.6 µM (active)
same,outcome,[11],inactive
same,AC50,[12],30.8 µM (active)
same,AC50,[13],31.1 µM (active)
CC1(C)CON(Cc2ccccc2Cl)C1=O,AC50,[2],73.1 µM (active)
same,AC50,[3],37.7 µM (active)

# — PubChem BioAssay (EPA / NIEHS)
